# Source: PubChem BioAssay (EPA / NIEHS)
# “And” between values parts separate entries of the source, which are not always exact repeats. Equal values may be shown once. Where a structure was tested more than once in an assay, its records may differ in their call. The source made the active and inactive calls. How the source made its calls: active means hit-call score of the fitted dose curve at least 0.9, where 1 is the maximum; inactive means score below 0.9.
# What was measured:
# [1] = APR_HepG2_NuclearSize_72hr: Apredica 72-hour HepG2 Assay for Nuclear Size (AID 2282925); settings: high-content imaging, actives raise or lower the signal
# Summary of the method: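 Read-out: nuclear diameter from Hoechst 33342 images (ArrayScan, 20x, six fields/well), via cell-cycle image analysis. HepG2 were dosed 0.39–200 uM for 72 hr in 0.5% DMSO. Bidirectional fit relative to DMSO.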
# [2] = ATG_CRE_CIS: Attagene CIS-FACTORIAL HepG2 Assay for human cAMP Responsive Element (CRE) binding protein 3 (AID 2282926); settings: HepG2 CRE cis-reporter, Attagene multiplexed mRNA; actives raise or lower the signal
# Summary of the method: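 Cells carrying cis-regulated reporter constructs respond through their own endogenous factors. After 24 h treatment, RNA is reverse-transcribed, amplified, labelled and sized by capillary electrophoresis; up- and down-regulation are both scored against vehicle.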
# [3] = target: CCAAT/enhancer-binding protein beta (Homo sapiens) (UniProt P17676); assay: ATG_C_EBP_CIS: Attagene CIS-FACTORIAL HepG2 Assay for human CCAAT/Enhancer Binding Protein (C/EBP) beta (AID 2282927); settings: HepG2 Attagene cis-factorial transcription factor reporter; actives raise or lower the signal
# Summary of the method: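 HepG2, transient MRTU transfection, 24 h treatment. RT-PCR plus CE fluorescence; DMSO negative control, bidirectional fit.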
# [4] = ATG_CMV_CIS: Attagene CIS-FACTORIAL HepG2 Assay for human CMV (Internal Marker) (AID 2282928); settings: HepG2 CMV promoter reporter, transcription factor profiling; actives raise or lower the signal;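 further: endpoint acts as a background internal control marker rather than a target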
# Summary of the method: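 24 h chemical treatment, HepG2 with transient multi-reporter transfection; RNA → oligo(dT) RT → PCR → 6-FAM extension → HpaI digest → CE fluorescence. Bidirectional fit, DMSO negative control.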
# [5] = ATG_DR4_LXR_CIS: Attagene CIS-FACTORIAL HepG2 Assay for human Liver X Receptor (LXR), DR4 submotif (AID 2282929); settings: HepG2 Attagene DR4 cis-reporter, mRNA transcription; actives raise or lower the signal
# Summary of the method: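 Transiently transfected HepG2 liver cells; cis-regulated reporters; 24 h dosing. RT-PCR plus CE read-out of reporter mRNA. DMSO baseline, bidirectional curve fitting.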
# [6] = target: Aryl hydrocarbon receptor (Homo sapiens) (UniProt P35869); assay: ATG_Ahr_CIS: Attagene CIS-FACTORIAL HepG2 Assay for human Aryl Hydrocarbon Receptor (Ahr) (AID 2282930); settings: HepG2 AhR cis-factorial reporter transcription; actives raise or lower the signal
# Summary of the method: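 Endogenous factor activity is tracked through cis-promoter reporter units transfected into HepG2 cells. Transcript levels at 24 h are read by fluorescent RT-PCR and capillary electrophoresis, with activity in either direction scored relative to DMSO.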
# [7] = ATG_AP_1_CIS: Attagene CIS-FACTORIAL HepG2 Assay for human Activator Protein 1 (AP-1) (AID 2282931); settings: HepG2 Attagene cis-factorial AP-1 reporter mRNA; actives raise or lower the signal
# Summary of the method: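 We transfected HepG2 cells transiently with a set of cis-regulated reporter transcription units, dosed them for 24 h, and quantified reporter mRNA via RT-PCR and capillary electrophoresis, scoring gain or loss of signal relative to DMSO.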
# [8] = ATG_AP_2_CIS: Attagene CIS-FACTORIAL HepG2 Assay for human Activator Protein 2 (AP-2) (AID 2282932); settings: HepG2 AP-2 cis-reporter, Attagene transcription factor profiling; actives raise or lower the signal
# Summary of the method: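 Read-out: fluorescent reporter mRNA via RT-PCR and capillary electrophoresis, 24 h post-dose in transiently transfected HepG2. Endogenous factors drive cis-promoter reporters; gain or loss of signal fitted bidirectionally against DMSO.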
# [9] = ATG_BRE_CIS: Attagene CIS-FACTORIAL HepG2 Assay for human Bone Morphogenetic Protein (BMP) Response Element (BRE) (AID 2282933); settings: HepG2 BMP response element reporter, Attagene transcription factor profiling; actives raise or lower the signal
# Summary of the method: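 Multiplexed cis-reporter assay, HepG2, 24 h exposure. mRNA from reporter units quantified via RT-PCR/CE; DMSO baseline; bidirectional curve fit.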
# [10] = target: Retinoic acid receptor alpha (Homo sapiens) (UniProt P10276); assay: ATG_DR5_RAR_CIS: Attagene CIS-FACTORIAL HepG2 Assay for human Retinoic Acid Receptor Alpha (RARE), DR5 submotif (AID 2282934); settings: HepG2 Attagene cis-factorial RARE DR5 reporter, mRNA; actives raise or lower the signal;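 on AC50: reporter responds to endogenous RAR alpha beta and gamma in HepG2 not RARA alone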
# Summary of the method: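 After 24 h of chemical exposure, transiently transfected HepG2 cells were lysed for total RNA; the DR5-regulated reporter transcript was quantified via RT-PCR and capillary electrophoresis, with activity fitted bidirectionally against DMSO.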
# [11] = target: Transcription factor E2F1 (Homo sapiens) (UniProt Q01094); assay: ATG_E2F_CIS: Attagene CIS-FACTORIAL HepG2 Assay for human E2F Transcription Factor 1 (AID 2282935); settings: HepG2 Attagene cis-reporter, E2F reporter RNA transcripts; actives raise or lower the signal
# Summary of the method: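 Transient MRTU transfection of HepG2; 24 h compound exposure; RNA → oligo(dT) RT → PCR → FAM label → HpaI cut → CE fluorescence. Gain/loss of signal fit against DMSO.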
# [12] = ATG_E_Box_CIS: Attagene CIS-FACTORIAL HepG2 Assay for human Enhancer Box (E-box) (AID 2282936); settings: HepG2 E-box cis-reporter transcription, actives raise or lower the signal
# Summary of the method: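 Transiently transfected HepG2, endogenous TF-driven reporters, 24 h dosing. Readout: RT-PCR plus capillary electrophoresis of fluorescent reporter fragments. Gain or loss of signal fitted bidirectionally against DMSO baseline.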
# [13] = ATG_M_61_CIS: Attagene CIS-FACTORIAL HepG2 Assay for M61 Transcription Factor (Internal Marker) (AID 2282937); settings: HepG2 Attagene CIS-FACTORIAL M61 internal marker reporter; actives raise or lower the signal
# Summary of the method: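 Multiplexed reporter mRNA assay, HepG2 human hepatoma cells, 24 h treatment. Signal: FAM-labelled, HpaI-digested RT-PCR fragments by CE. Fit: bidirectional, baseline DMSO.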
# [14] = ATG_EGR_CIS: Attagene CIS-FACTORIAL HepG2 Assay for human Early Growth Response 1 (EGR1) (AID 2282938); settings: HepG2 Attagene CIS-FACTORIAL EGR reporter mRNA; actives raise or lower the signal
# Summary of the method: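 Multiplexed cis-reporter system in human hepatoma HepG2 cells, transiently transfected. Cells are dosed for 24 h; reporter transcripts are amplified, fluorescently tagged and sized by capillary electrophoresis, with DMSO as negative control.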
# [15] = ATG_M_19_CIS: Attagene CIS-FACTORIAL HepG2 Assay for M19 Transcription Factor (Internal Marker) (AID 2282939); settings: HepG2 Attagene CIS-FACTORIAL M19 internal marker reporter; actives raise or lower the signal
# Summary of the method: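 Signals come from fluorescence of labelled reporter-specific PCR fragments resolved by capillary electrophoresis, following 24 h treatment of HepG2 cells transfected with cis-promoter reporter units; activity was fitted in both directions relative to DMSO.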
# [16] = ATG_ERE_CIS: Attagene CIS-FACTORIAL HepG2 Assay for Estrogen Response Element (ERE) (AID 2282940); settings: HepG2 ERE cis-reporter, Attagene RNA transcript; actives raise or lower the signal
# Summary of the method: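 Fluorescence of capillary-separated, FAM-labelled reporter cDNA fragments indicates reporter mRNA levels in HepG2 cells exposed to chemicals for 24 h. Transient transfection with cis-regulated units; data fitted in both directions against DMSO.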
# [17] = ATG_Ets_CIS: Attagene CIS-FACTORIAL HepG2 Assay for human Erythroblast Transformation Specific (ETS) (AID 2282941); settings: HepG2 ETS cis-reporter transcription, actives raise or lower the signal
# Summary of the method: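 Cis-regulated reporter mRNA induction in HepG2 (transient transfection), 24 h exposure, RT-PCR plus capillary electrophoresis detection; DMSO serves as negative control and baseline.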
# [18] = target: Hepatocyte nuclear factor 3-beta (Homo sapiens) (UniProt Q9Y261); assay: ATG_FoxA2_CIS: Attagene CIS-FACTORIAL HepG2 Assay for human Forkhead box A2 (FOXA2) (AID 2282942); settings: HepG2 cis-reporter transcription factor activity, 24 h; actives raise or lower the signal
# Summary of the method: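 Multiplexed cis-element reporter assay in transiently transfected HepG2. Twenty-four hours post-dosing, RNA was reverse-transcribed, amplified, FAM-labelled, HpaI-digested and separated by CE. Activity gain or loss relative to DMSO.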
# [19] = ATG_FoxO_CIS: Attagene CIS-FACTORIAL HepG2 Assay for human Forkhead box O (FoxO) (AID 2282943); settings: HepG2 Attagene cis-reporter, FoxO element, mRNA; actives raise or lower the signal
# Summary of the method: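 Transfected HepG2 reporter cells exposed to test chemical for 24 h; reporter RNA measured by reverse transcription, PCR and fluorescent capillary electrophoresis; curves fitted for increases and decreases against DMSO.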
# [20] = ATG_GATA_CIS: Attagene CIS-FACTORIAL HepG2 Assay for human GATA Binding Protein (AID 2282944); settings: HepG2 GATA cis-element reporter, Attagene multiplex mRNA; actives raise or lower the signal
# Summary of the method: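 After transfecting HepG2 cells with multiple cis-regulated reporter units, chemicals are dosed for 24 h; isolated RNA undergoes RT-PCR and fluorescent labeling before capillary electrophoresis, with activity expressed against DMSO.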
# Chain of CCAAT/enhancer-binding protein beta (Homo sapiens) (P17676 whole entry, looked up): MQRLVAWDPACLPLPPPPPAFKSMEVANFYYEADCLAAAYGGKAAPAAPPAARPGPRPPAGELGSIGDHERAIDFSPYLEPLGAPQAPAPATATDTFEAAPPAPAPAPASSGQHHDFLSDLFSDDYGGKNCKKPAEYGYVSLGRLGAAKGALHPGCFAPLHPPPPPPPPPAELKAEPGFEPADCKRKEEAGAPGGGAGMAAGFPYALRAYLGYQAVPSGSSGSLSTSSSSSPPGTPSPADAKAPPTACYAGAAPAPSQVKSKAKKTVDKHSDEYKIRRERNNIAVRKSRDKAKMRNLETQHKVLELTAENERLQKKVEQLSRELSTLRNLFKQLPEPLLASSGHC
# Chain of Retinoic acid receptor alpha (Homo sapiens) (P10276 whole entry, looked up): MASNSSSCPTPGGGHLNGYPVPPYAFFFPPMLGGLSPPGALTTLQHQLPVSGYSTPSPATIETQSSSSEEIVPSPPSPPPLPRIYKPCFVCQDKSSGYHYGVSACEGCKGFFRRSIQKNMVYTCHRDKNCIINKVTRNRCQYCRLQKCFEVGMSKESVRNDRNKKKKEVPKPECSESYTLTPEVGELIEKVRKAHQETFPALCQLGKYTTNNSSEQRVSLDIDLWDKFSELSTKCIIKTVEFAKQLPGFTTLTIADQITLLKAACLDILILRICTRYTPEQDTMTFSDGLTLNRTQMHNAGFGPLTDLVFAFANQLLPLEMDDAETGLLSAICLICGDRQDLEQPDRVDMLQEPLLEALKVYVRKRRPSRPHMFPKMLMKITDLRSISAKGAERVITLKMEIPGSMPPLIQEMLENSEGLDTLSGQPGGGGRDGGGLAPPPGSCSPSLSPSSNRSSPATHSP
# Chain of Hepatocyte nuclear factor 3-beta (Homo sapiens) (Q9Y261 whole entry, looked up): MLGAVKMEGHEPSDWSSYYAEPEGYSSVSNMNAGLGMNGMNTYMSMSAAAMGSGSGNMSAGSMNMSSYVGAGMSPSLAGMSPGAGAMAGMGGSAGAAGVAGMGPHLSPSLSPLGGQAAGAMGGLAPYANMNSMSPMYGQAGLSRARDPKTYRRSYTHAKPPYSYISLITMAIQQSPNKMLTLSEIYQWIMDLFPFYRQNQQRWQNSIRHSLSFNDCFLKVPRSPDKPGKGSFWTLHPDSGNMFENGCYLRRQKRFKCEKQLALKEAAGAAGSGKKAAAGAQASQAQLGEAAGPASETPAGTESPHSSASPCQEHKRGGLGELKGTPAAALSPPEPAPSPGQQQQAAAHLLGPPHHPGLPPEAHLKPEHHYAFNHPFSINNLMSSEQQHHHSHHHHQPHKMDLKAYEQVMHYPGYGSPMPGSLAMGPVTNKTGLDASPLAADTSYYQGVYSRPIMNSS
# Chain of Transcription factor E2F1 (Homo sapiens) (Q01094 whole entry, looked up): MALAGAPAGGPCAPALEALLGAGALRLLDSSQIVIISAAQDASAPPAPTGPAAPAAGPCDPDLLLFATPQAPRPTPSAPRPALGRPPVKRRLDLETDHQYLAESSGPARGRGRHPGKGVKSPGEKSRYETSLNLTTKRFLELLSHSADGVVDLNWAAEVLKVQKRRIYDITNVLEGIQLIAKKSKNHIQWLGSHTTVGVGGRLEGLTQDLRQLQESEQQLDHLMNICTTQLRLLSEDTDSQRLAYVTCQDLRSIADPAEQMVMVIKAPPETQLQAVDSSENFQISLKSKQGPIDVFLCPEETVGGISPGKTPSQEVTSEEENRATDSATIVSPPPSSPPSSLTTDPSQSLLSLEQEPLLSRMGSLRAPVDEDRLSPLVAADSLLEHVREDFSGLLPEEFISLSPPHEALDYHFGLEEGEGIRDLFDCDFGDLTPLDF
# Chain of Aryl hydrocarbon receptor (Homo sapiens) (P35869 whole entry, looked up): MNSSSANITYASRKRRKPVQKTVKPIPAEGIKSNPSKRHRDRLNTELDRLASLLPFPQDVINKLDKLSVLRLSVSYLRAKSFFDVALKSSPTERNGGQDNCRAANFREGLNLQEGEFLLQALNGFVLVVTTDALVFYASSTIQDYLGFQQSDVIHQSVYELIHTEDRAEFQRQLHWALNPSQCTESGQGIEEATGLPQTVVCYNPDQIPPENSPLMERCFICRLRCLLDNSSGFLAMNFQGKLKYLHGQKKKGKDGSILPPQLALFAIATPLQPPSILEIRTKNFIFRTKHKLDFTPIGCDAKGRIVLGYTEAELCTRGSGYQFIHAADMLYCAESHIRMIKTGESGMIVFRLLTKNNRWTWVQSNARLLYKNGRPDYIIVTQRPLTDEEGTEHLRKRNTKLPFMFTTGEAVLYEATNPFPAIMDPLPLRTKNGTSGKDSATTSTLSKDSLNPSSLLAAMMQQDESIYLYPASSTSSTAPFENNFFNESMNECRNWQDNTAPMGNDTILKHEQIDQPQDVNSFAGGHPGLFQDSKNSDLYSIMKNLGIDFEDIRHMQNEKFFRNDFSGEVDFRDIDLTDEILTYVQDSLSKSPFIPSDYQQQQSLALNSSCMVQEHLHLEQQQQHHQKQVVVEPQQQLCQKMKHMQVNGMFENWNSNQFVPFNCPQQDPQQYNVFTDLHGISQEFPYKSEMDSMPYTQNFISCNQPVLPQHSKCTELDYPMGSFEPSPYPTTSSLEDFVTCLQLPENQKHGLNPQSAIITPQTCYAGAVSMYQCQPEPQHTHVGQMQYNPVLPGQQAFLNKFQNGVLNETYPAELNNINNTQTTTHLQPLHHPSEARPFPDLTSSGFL
smiles,measurement,setting,value
O=[N+]([O-])c1ccc(O)cc1,outcome,[1],inactive
same,outcome,[2],inactive
same,outcome,[3],inactive
same,outcome,[4],inactive
same,outcome,[5],inactive
same,outcome,[6],inactive
same,outcome,[7],inactive
same,outcome,[8],inactive
same,outcome,[9],inactive
same,outcome,[10],inactive
same,outcome,[11],inactive
same,outcome,[12],inactive
same,outcome,[13],inactive
same,outcome,[14],inactive
same,outcome,[15],inactive
same,outcome,[16],inactive
same,outcome,[17],inactive
same,outcome,[18],inactive
same,outcome,[19],inactive
same,outcome,[20],inactive
c1ccc2cc3c(ccc4ccccc43)cc2c1,outcome,[1],inactive
same,outcome,[2],inactive
same,outcome,[3],inactive
same,outcome,[4],inactive
same,AC50,[5],1.7 µM (active) and 1.25 µM (active) and 3.19 µM (active)
same,outcome,[5],inactive
same,AC50,[7],2.33 µM (active)
same,outcome,[7],inactive
same,outcome,[8],inactive
same,outcome,[9],inactive
same,outcome,[10],inactive
same,outcome,[11],inactive
same,AC50,[12],1.59 µM (active) and 4.58 µM (active) and 2.65 µM (active)
same,outcome,[12],inactive
same,outcome,[13],inactive
same,AC50,[14],2.26 µM (active)
same,outcome,[14],inactive
same,outcome,[15],inactive
same,AC50,[16],2.82 µM (active) [middle of 4 runs]
same,outcome,[17],inactive
same,outcome,[18],inactive
same,outcome,[19],inactive
same,outcome,[20],inactive
CCc1nn(C2CCCCC2)c2cc(C3(C#N)CCC(C(=O)O)CC3)ccc12 (stereo unspecified),outcome,[1],inactive
same,outcome,[2],inactive
same,outcome,[3],inactive
same,outcome,[4],inactive
same,AC50,[5],129 µM (active)
same,outcome,[6],inactive
same,outcome,[7],inactive
same,outcome,[8],inactive
same,outcome,[9],inactive
same,AC50,[10],0.941 µM (active)
same,outcome,[11],inactive
same,outcome,[12],inactive
same,outcome,[13],inactive
same,outcome,[14],inactive
same,outcome,[15],inactive
same,AC50,[16],2.31 µM (active)
same,outcome,[17],inactive
same,outcome,[18],inactive
same,outcome,[19],inactive
same,outcome,[20],inactive
O=C(O)c1ccccc1C(c1ccc(O)cc1)c1ccc(O)cc1,outcome,[1],inactive
same,outcome,[2],inactive
same,outcome,[3],inactive
same,outcome,[4],inactive
same,outcome,[5],inactive
same,AC50,[6],64.8 µM (active)
same,outcome,[6],inactive
same,outcome,[7],inactive
same,outcome,[8],inactive
same,outcome,[9],inactive
same,outcome,[10],inactive
same,outcome,[11],inactive
same,outcome,[12],inactive
same,outcome,[14],inactive
same,outcome,[15],inactive
same,AC50,[16],62.7 µM (active) [middle of 4 runs]
same,outcome,[17],inactive
same,outcome,[18],inactive
same,outcome,[19],inactive
same,outcome,[20],inactive
OCCC(F)(F)C(F)(F)C(F)(F)C(F)(F)C(F)(F)C(F)(F)C(F)(F)C(F)(F)F,outcome,[1],inactive
same,AC50,[2],26.3 µM (active) and 124 µM (active)
same,outcome,[3],inactive
same,outcome,[4],inactive
same,AC50,[5],40.1 µM (active)
same,outcome,[5],inactive
same,outcome,[6],inactive
same,AC50,[7],39.1 µM (active)
same,outcome,[7],inactive
same,outcome,[8],inactive
same,outcome,[9],inactive
same,outcome,[11],inactive
same,AC50,[12],261 µM (active)
same,outcome,[12],inactive
same,outcome,[13],inactive
same,AC50,[14],26.5 µM (active) and 150 µM (active)
same,outcome,[15],inactive
same,AC50,[16],9.11 µM (active) and 8.41 µM (active)
same,AC50,[17],50.7 µM (active) and 150 µM (active)
same,AC50,[18],51.9 µM (active) and 235 µM (active)
same,outcome,[19],inactive
same,outcome,[20],inactive
CCC(C)(C)C1CCC(O)CC1 (stereo unspecified),outcome,[1],inactive
same,outcome,[2],inactive
same,outcome,[3],inactive
same,outcome,[4],inactive
same,AC50,[5],172 µM (active)
same,outcome,[5],inactive
same,AC50,[6],48.2 µM (active)
same,outcome,[6],inactive
same,outcome,[7],inactive
same,outcome,[8],inactive
same,outcome,[9],inactive
same,outcome,[10],inactive
same,outcome,[11],inactive
same,outcome,[12],inactive
same,outcome,[13],inactive
same,outcome,[14],inactive
same,outcome,[15],inactive
same,outcome,[17],inactive
same,outcome,[18],inactive
same,outcome,[19],inactive
same,outcome,[20],inactive
